Screening results deposited in PubChem by National Center for Advancing Translational Sciences (NCATS).
OvCa metastasis: blocks SKOV3ip1 adhesion and invasion in omental model; SKOV3ip1-GFP adhesion/invasion on 3D omental model, fluorescence; Potency, µM (highest dose often 45.8 µM), without a hit: at the highest dose activity change, negative = inhibition, most hits filed as inhibitors; actives 0.1% (n = 46,000); AID 1963576;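 note: plate controls were DMSO wells for no effect and tomatine positive control wells for full effect; nearly all actives have a fitted effect of over 65% in size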
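qHTS, 4-pt dose (0.36-46 umol/L); SKOV3ip1-GFP, 1,200 cells/well, no FBS; primary omental fibroblast/mesothelial co-culture 48 h pre-grown; 2 h RT + 16 h 37 C; PBS wash, 4% PFA; GFP count 488/509 nm.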
p53null 39C kill: selectivity test: cytotoxicity in p53 null cells, nonpermissive temperature | H1299 p53-null (neo) cells, 39C, ATPlite viability, 24 h | Potency, µM (highest dose often 46.1 µM), inactives show at the top dose activity, negative = cell killing, actives largely listed as cytotoxic | actives 0.97% (n = 55,000);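 note: 0% = DMSO only and -100% = full killing by 100 µM tamoxifen; nearly all actives have a fitted effect of over 50% in size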
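Luminescent ATP signal reported cell survival after H1299 lines (neo, p53 null; or p53 A138V) received up to 46 uM compound and 24 hr incubation at 39C.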
S16 viability: cytotoxicity in S16 Pmp22-F2sN Schwann cells; S16 Pmp22-F2sN Schwann cells viability, CellTiter-Glo, 24 h; Potency, µM (titrated, usually from 57.5 µM), inactives show at the highest dose activity change, negative = cytotoxicity, most hits filed as cytotoxic; actives 0.48% (n = 43,000); note: nearly all actives have a fitted effect of over 65% in size
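Viability was measured by CellTiter-Glo luminescence (15 min, room temperature). This followed 24 h at 37 °C of compound exposure (23 nL pin transfer) in S16 Pmp22-F2sN Schwann cells, 500-1,000 per well.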
p53null 32C kill: kills p53 null cells at the permissive temperature. H1299-neo p53 null cells, ATP luminescence, 24 h, 32C. actives 0.62% (n = 55,000). Potency, µM (titrated, usually from 46.1 µM), for inactives: at the top dose activity change, negative = cytotoxicity, usual class: cytotoxic;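 note: 0% = DMSO only and -100% = full killing by 100 µM tamoxifen; nearly all actives have a fitted effect of over 55% in size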
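H1299-neo (p53-null) cells, 600/well, were pre-incubated overnight at 37C, then exposed to compounds at up to 46 uM for 24 hr at 32C. Viability was measured as ATP content by luminescence, and AC50 values came from Hill fits.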
pS6 MEF inh: reduces mTORC1 signaling in Tsc2 and p53 null MEF cells; actives 0.78% (n = 44,000); Potency, µM (doses to about 38.3 µM), for inactives: at the top dose activity change, negative = inhibition, most hits filed as inhibitors; Tsc2-/- p53-/- MEF, phospho-rpS6 immunofluorescence/PI, 24 h; AID 493208;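 note: plate controls were DMSO for no effect and rapamycin for full effect; nearly all actives have a fitted effect of over 50% in size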
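Plate MEFs (Tsc2-/-, p53-/-, empty vector) in DMEM/10% FBS; after 24 h add compound, incubate 24 h at 37 degree Celsius; fix in PFA/TX-100, block, stain phospho-rpS6 and 10 uM PI; scan at 488 nm; report % positive cells.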
PMP22 txn: modulates PMP22 transcription in S16 Schwann cells | actives 2% (n = 43,000) | Potency, µM (top dose mostly 57.5 µM), for inactives: top-dose activity change, negative = inhibition, usual class: inhibitors | S16 Pmp22-F2sN Schwann cells (luciferase reporters placed in the Pmp22 gene), FLuc/NLuc coincidence luminescence, 24 h; active = clear falling dose curves in both reporters; inconclusive = both reporters move, but less clearly or upward; inactive = either reporter flat; the % is the NLuc reporter signal
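S16 Schwann cells carrying FLuc/NLuc coincidence reporter in the Pmp22 3' UTR treated with compound 24 h at 37C; FLuc then NLuc luminescence read sequentially by dual-luciferase reagents.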
Active calls of the source: *; i = inactive; ? = inconclusive; · = not tested or not shown; [ ] = dose if it differs, or a comment. The list is not random: actives were taken first. Their share in the collection is about 3.1%. Unless noted, calls come from the whole dose curve; as a rule, active = well fitted curve in the direction sought with a large enough effect; inconclusive = small, poorly fitted or top-dose-only effect, or another doubt; inactive = no such curve, though single readings can be large; an effect the other way counts as inactive or inconclusive. Unless noted, % is set by controls: 0 for no effect and ±100 for the full control effect; potency is the fitted concentration of half-maximal effect.

SMILES	OvCa metastasis	p53null 39C kill	S16 viability	p53null 32C kill	pS6 MEF inh	PMP22 txn
CCCN1CCN(c2ncnc3sc(C(=O)Nc4ccc(C(C)C)cc4)c(C)c23)CC1	i	6%	?	2%	?	?
CC(=O)C1=C(c2ccc(Cl)c(Cl)c2)N(C(C)=O)n2cnnc2S1	?	-22%	?	12%	15µM*	?
CCOCc1cc(CN2CCN(c3cccc(Cl)c3)CC2)c(O)c2ncccc12	-9%	?	?	?	12µM*	5.7µM*
CCOCCc1nn2c(=O)cc(COC(=O)c3ccccc3NC(=O)CC(C)C)nc2s1	12%	-9%	-2%	-10%	6%	?
Cc1cc(C)c2oc(-c3cccc(NC(=O)COc4ccc([N+](=O)[O-])cc4)c3)nc2c1	i	-15%	-19%	-26%	21µM*	?
O=S(=O)(NCC(c1cccs1)S(=O)(=O)c1ccccc1)c1ccc(F)c(C(F)(F)F)c1 (stereo unspecified)	-20%	17%	20µM*	0%	2%	?
CC1CCC(C(=O)N(c2cc(C#CC(C)(C)C)sc2C(=O)O)C2CCC(O)CC2)CC1 (stereo unspecified)	-3%	·	·	·	·	·
CC(Sc1nc2ccccc2n1C)C(=O)NC(c1ccccc1)c1ccccc1 (stereo unspecified)	·	-12%	·	0%	·	·
COc1ccc(Cl)cc1NS(=O)(=O)c1cc(Br)cc2c1N(C(=O)C1CC1)CC2	i	0%	3%	0%	-12%	-44%
CC(C)Cc1nn2cc(-c3cccc(Br)c3)nc2s1	36%	16µM*	-4%	13µM*	-6%	?
COc1cc(OC)cc(C(=O)Nc2ccc3c(c2)OCCO3)c1	i	6.3µM*	?	7.9µM*	5%	-5%
Cn1cncc1[C@@](N)(c1ccc(Cl)cc1)c1ccc2c(c1)c(-c1cccc(Cl)c1)cc(=O)n2C	-2%	·	·	·	·	·
O=S(=O)(NCC(c1ccco1)S(=O)(=O)c1cccs1)c1ccc(F)c(C(F)(F)F)c1 (stereo unspecified)	-4%	-2%	2.5µM*	0%	-7%	7.3µM*
COc1ccc2cc(CNc3ccc(C)cc3)c(=O)n(CC(=O)Nc3ccc(C)cc3Cl)c2c1	37%	-11%	-1%	1%	-5%	?
O=C(Nc1cccc2cccnc12)c1cccc2ccccc12	-13%	-8%	2%	-23%	-5%	?
COc1ccc(C(=O)NCC(c2cccnc2)N2CCN(c3ccc(F)cc3)CC2)cc1OC (stereo unspecified)	·	-1%	·	-11%	·	·
CC(C)c1ccc(NS(=O)(=O)c2ccc3nc(-c4ccccc4)[nH]c3c2)cc1	-2%	20µM*	-26%	?	-1%	?
FC(F)(F)c1cccc(Nc2nc3nonc3nc2Nc2ccc(Cl)cc2)c1	10µM*	13µM*	8.9µM*	?	?	5.6µM*
Cc1ccc2[nH]cc(C(c3ccccc3)c3ccc(C)s3)c2c1 (stereo unspecified)	?	16µM*	-27%	11µM*	?	?
COc1ccc(CC(=O)Nc2sc3c(c2C(=O)Nc2ccccc2)CCCCC3)cc1	i	?	?	-8%	4.6µM*	?
CC[C@@H]1C=C(C)C[C@H](C)C[C@H](OC)[C@H]2O[C@@](O)(C(=O)C(=O)N3CCCC[C@@H]3C(=O)O[C@H](C(C)=C[C@@H]3CC[C@H](Cl)[C@H](OC)C3)[C@H](C)[C@@H](O)CC1=O)[C@H](C)C[C@H]2OC	-3%	·	·	·	·	·
OC[C@H]1O[C@@H](OCCc2ccc(O)cc2)[C@H](O)[C@@H](O)[C@H]1O	-7%	·	·	·	·	·
Cc1ccc(-c2cc(C(=O)N3CCN(c4ccccc4)CC3)c3ccccc3n2)cc1C	-21%	?	-18%	13µM*	?	?
Cc1cccc(N2CCN(c3ncnc4onc(C)c34)CC2C)c1 (stereo unspecified)	-4%	?	?	?	-2%	11µM*
CC[C@H](CC[C@@H](C)[C@H]1CC[C@H]2[C@@H]3CC=C4C[C@@H](O)CC[C@]4(C)[C@@H]3CC[C@]12C)C(C)C	-10%	·	·	·	·	·
SMILES	OvCa metastasis	p53null 39C kill	S16 viability	p53null 32C kill	pS6 MEF inh	PMP22 txn
CCOC(=O)C1CCN(S(=O)(=O)c2cc(Br)cc3c2N(C(=O)CC)CC3)CC1	i	37%	2%	-6%	-2%	5%
COc1ccc(Nc2c3c(nc4ccc(NC(=O)/C=C/c5cc(OC)c(OC)c(OC)c5)cc24)CCCC3)cc1OC	-9%	7.1µM*	11µM*	13µM*	2.1µM*	?
CCOc1ccc(CCNCc2c(C(=O)O)n(Cc3ccc(C)cc3)c3cc(OC)ccc23)cc1	-23%	47%	0%	46%	12µM*	?
O=C(CSc1nnc(-c2ccc(Cl)cc2)o1)c1ccc([N+](=O)[O-])cc1	i	11%	25%	4%	-8%	?
COc1ccc(-c2cc3nccn3c(Nc3ncccc3C(N)=O)n2)cc1OC	42%	·	·	·	·	·
CS(=O)(=O)c1ncc(Cl)c(C(=O)N2CCN(c3cccc(Cl)c3)CC2)n1	?	-95%	3.2µM*	14µM*	0.46µM*	?
Cc1cccc(C(=O)Nc2c(C(=O)NCc3ccc(Cl)cc3)sc3nc(C)cc(C)c23)c1	-1%	?	?	-20%	13µM*	?
COc1cc(N2CCC(N3CCN(C)CC3)CC2)ccc1Nc1ncc(Cl)c(Nc2ccccc2S(=O)(=O)C(C)C)n1	-7%	·	·	·	·	·
O=C(NCc1ccccn1)c1cc(-c2ccc(-c3ccccc3)cc2)nc2ccccc12	·	7.9µM*	·	·	·	·
COc1ccccc1Nc1c2c(nc3ccc(NC(=O)c4ccccc4F)cc13)CCCC2	?	12%	?	15%	?	?
CCOC(=O)N1CCc2c(sc3c2c(=O)n(-c2ccc(Cl)cc2)c(=O)n3CC(=O)Nc2ccccc2)C1	6%	5%	13µM*	0%	1%	?
O=c1cc(-c2cccc3c2Sc2ccccc2S3)oc(N2CCOCC2)c1	-13%	·	·	·	·	·
COC(=O)N/N=C/c1c(C)nn(-c2cccc(Cl)c2)c1Cl	·	·	·	6%	·	·
CCC(C)CCCCC(=O)N[C@@H](CCN)C(=O)NC(C(=O)N[C@H](CCN)C(=O)N[C@@H]1CCNC(=O)C([C@@H](C)O)NC(=O)[C@@H](CCN)NC(=O)[C@@H](CCN)NC(=O)[C@@H](CC(C)C)NC(=O)[C@H](Cc2ccccc2)NC(=O)[C@H](CCN)NC1=O)[C@@H](C)O (stereo partly specified)	2%	·	·	·	·	·
Cc1ccccc1CC1C(=O)Nc2ccc(Br)cc21 (stereo unspecified)	i	-12%	?	-7%	-14%	-56%
CC(=O)Nc1ccc(S(=O)(=O)Nc2cccc(-c3ccc(N4CCC(C)CC4)nn3)c2)cc1	4%	3.2µM*	·	4µM*	-1%	·
CC1=C(CO)C(=O)O[C@@H]([C@@H](C)[C@H]2CC[C@H]3[C@@H]4C[C@H]5O[C@]56[C@@H](O)C=CC(=O)[C@]6(C)[C@@H]4CC[C@]23C)C1	4.7µM*	·	·	·	·	·
